These results are taken from PubChem BioAssay.

The source made the active and inactive calls. The rule behind the calls is not given here.

Chain of Pantothenate synthetase (Mycobacterium tuberculosis (strain ATCC 25618 / H37Rv)) (P9WIL5 whole entry, looked up): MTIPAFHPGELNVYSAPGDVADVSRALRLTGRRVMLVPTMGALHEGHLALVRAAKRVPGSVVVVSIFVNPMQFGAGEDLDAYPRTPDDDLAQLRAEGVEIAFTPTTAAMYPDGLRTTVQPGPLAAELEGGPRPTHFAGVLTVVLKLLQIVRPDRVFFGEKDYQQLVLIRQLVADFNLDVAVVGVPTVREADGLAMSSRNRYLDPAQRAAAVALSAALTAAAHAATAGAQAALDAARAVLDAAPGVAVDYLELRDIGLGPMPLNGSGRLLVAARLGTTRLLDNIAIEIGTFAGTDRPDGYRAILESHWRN

The assay has as its target Pantothenate synthetase (Mycobacterium tuberculosis (strain ATCC 25618 / H37Rv)) (UniProt P9WIL5). The experiment in a line: Coupled enzyme confirmation of inhibitors against recombinant Mtb PanC (AID 375).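 Note: 0% = full reaction with vehicle and 100% = no enzyme background.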 The note with it: coupled enzyme assay; at 10 µM, stronger effect = higher value.
Take `O=C(CCN1C(=O)C2C3C=CC(C3)C2C1=O)NCCc1ccccc1Cl` (configuration not stated): the inhibition (commonly the change of the read-out against control, counted positive when it falls) is 0% (inactive).

Turning to `CC1(C)COCN1S(=O)(=O)c1ccc(C(=O)Nc2nnc(-c3ccc(Cl)s3)o2)cc1`, the inhibition was 4% (inactive).

Turning to `COc1ccc(-n2ncc3c(=O)n(CC(=O)OCc4ccccc4)cnc32)cc1`, the inhibition was 0% (inactive).

`CCCCOCCCNC(=O)c1cccs1`: the inhibition was 0% (inactive).

Turning to `COc1ccccc1C(=O)Nc1ccc(N2CCN(Cc3ccccc3)CC2)cc1`, the inhibition was 0% (inactive).

As to `COc1ccc2[nH]c(=O)c(CN(C(=O)c3cccnc3)c3ccccc3OC)cc2c1`, the inhibition is 1% (inactive).

Regarding `Cc1cc(=O)n2nc(N3CCCC(C(=O)N4CCN(C)CC4)C3)sc2n1` (configuration not stated), the inhibition is 1% (inactive).

Take `COc1ccc(-n2ncc3c(N4CCC(C)CC4)ncnc32)cc1`: the inhibition is 1% (inactive).

As for `CC1CCN(C(=O)Cn2c(=O)oc3ccccc32)CC1`, the inhibition was 0% (inactive).

For the molecule `CCCN(CCC)CCCNS(=O)(=O)c1ccc2c(c1)oc(=O)n2C`, the inhibition is 0% (inactive).

With `COc1cccc(C2=NOC(C(=O)Nc3ccc(C(C)=O)cc3)C2)c1` (configuration not stated), the inhibition was 0% (inactive).

Regarding `COc1cc2c(cc1OC)-c1cc(OCc3cccnc3)nc(=O)n1CC2`, the inhibition was 12% (inactive).

With `O=C(CSc1nc(-c2ccc(F)cc2)cs1)N1CCOCC1`, the inhibition was 0% (inactive).

As to `COc1ccc2cc(C#N)c(NC(C)C)nc2c1`, the inhibition was 0% (inactive).

`OC(CN1CCN(c2ccccn2)CC1)Cn1c2ccccc2c2ccccc21` (configuration not stated): the inhibition was 0% (inactive).

With `CC(=O)c1ccc(OCC(O)CN2CC(C)OC(C)C2)cc1` (configuration not stated), the inhibition is 0% (inactive).

In the case of `N#C/C(C(=O)N1CCOCC1)=C1/SC(Cc2ccccc2)C(=O)N1c1ccccc1` (configuration not stated), the inhibition is 0% (inactive).
